Dicer processing: inhibitors of human Dicer processing of pre-microRNA; Q9UPY3; cat-ELCCA pre-miR-21 Dicer processing, chemiluminescence; hits give high values; z-score at 25 µM; actives 6% (n = 47,000); in the data active = z-score above about 3, passing the limit was not always enough;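 note: higher signal means more uncleaved substrate so more Dicer inhibition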
Target sequence (Q9UPY3 whole entry, looked up): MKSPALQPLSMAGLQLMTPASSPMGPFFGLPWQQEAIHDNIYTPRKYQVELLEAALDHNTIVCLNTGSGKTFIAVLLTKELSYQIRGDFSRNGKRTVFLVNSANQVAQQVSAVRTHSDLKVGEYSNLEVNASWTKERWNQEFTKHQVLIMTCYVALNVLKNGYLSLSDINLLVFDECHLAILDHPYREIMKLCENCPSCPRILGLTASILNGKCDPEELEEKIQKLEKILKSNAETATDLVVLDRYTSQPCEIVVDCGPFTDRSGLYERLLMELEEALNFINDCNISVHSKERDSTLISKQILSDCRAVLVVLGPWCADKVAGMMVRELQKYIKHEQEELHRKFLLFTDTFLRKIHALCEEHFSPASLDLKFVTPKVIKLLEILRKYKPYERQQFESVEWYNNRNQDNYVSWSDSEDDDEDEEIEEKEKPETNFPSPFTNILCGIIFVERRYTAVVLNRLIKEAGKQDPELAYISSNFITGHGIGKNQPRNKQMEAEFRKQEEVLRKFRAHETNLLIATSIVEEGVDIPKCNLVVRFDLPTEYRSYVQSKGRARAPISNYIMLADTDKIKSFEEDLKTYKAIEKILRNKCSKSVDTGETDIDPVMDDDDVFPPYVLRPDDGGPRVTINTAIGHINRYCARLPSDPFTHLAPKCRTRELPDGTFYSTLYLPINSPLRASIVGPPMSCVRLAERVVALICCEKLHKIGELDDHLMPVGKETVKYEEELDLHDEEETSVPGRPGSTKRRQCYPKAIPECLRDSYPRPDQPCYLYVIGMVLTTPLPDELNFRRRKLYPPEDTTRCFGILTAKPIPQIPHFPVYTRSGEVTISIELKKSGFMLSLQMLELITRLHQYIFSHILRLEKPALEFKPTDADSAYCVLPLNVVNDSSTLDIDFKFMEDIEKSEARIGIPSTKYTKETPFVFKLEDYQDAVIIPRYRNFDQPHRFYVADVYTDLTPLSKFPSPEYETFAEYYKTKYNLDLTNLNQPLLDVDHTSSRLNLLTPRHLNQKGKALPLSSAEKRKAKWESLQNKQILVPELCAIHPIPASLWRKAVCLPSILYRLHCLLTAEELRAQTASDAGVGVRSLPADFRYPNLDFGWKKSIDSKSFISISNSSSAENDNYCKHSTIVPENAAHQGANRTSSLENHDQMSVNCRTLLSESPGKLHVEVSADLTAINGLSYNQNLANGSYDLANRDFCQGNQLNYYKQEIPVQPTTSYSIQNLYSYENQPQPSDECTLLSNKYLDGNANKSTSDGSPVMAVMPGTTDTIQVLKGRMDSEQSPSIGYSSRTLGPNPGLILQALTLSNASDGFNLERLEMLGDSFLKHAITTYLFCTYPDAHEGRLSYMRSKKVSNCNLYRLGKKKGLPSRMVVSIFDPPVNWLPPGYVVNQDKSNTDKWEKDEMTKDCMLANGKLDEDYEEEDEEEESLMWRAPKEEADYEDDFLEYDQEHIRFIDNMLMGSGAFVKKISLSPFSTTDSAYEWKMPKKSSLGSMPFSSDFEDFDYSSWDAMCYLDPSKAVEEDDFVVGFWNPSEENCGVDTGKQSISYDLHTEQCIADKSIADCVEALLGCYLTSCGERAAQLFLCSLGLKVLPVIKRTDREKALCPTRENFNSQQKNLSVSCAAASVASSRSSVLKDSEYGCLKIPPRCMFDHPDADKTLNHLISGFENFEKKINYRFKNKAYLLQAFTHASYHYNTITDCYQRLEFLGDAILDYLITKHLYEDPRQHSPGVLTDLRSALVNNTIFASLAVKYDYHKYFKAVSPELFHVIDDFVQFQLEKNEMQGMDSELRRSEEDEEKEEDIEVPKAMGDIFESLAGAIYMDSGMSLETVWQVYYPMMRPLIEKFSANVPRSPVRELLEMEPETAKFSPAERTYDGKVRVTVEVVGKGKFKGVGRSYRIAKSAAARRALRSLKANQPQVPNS
Hits are given with their value; 0 = inactive. This is one part of a sample in which hits are shown more often than they occur.

SMILES	Dicer processing
Oc1c(-c2nc(-c3ccc(Cl)cc3Cl)cs2)sc2ccccc12	0
COCn1c(COc2ccc3ccccc3c2)nc2ccccc21	0
CSC(=Nc1ccc(C(C)C)cc1)NC#N	0
CCSc1nc(-c2ccc(Cl)cc2)[nH]c(=O)n1	0
Cc1cccc2c1N(C(=S)Nc1cccc(Cl)c1)CCC2	0
O=c1c2cnn(-c3ccccc3)c2ncn1/N=C/c1ccc([N+](=O)[O-])cc1	0
Nc1nc(SCC(=O)c2ccc(Cl)cc2)nc2sc3c(c12)CCCCC3	0
O=C(Nc1ncc2c(n1)CC(c1ccccc1)CC2=O)c1ccco1 (stereo not given)	4.2
CCSCCOC(=O)C1=C(C)NC2=C(C(=O)CCC2)C1c1ccc(Cl)cc1 (stereo not given)	4.2
Cc1cc(C)c(S(=O)(=O)N2CCN(Cc3ccc4c(c3)OCO4)CC2)cc1C	0
Cc1ccc(-n2nnnc2-c2cnc3cc(Cl)ccc3c2N)cc1	0
CC(C)(C)c1ccc(-c2cc3ncnc(Nc4ccccc4)c3s2)cc1	0
O=C(CO/N=C/c1c(Cl)cccc1Cl)NNC(=O)c1cccc(Cl)c1	0
CCNC(=O)C(C)NC(=O)OC(C)(C)C (stereo not given)	0
COc1ccc(NC(=O)CC(C)(C)CC(=O)O)cc1OC	0
Cc1cc(C)c2c(N)c(C(=O)O)sc2n1	0
O=C(NCc1cccs1)c1cnn2c(C(F)(F)F)cc(-c3ccc4c(c3)OCO4)nc12	0
CCOc1ccc(-c2nn3c(Cc4ccccc4)nnc3s2)cc1	0
COCCOC(=O)c1c(C)oc2ccc(OC)cc12	0
O=S(=O)(Cc1ccccc1)Nc1ccncc1	0
Cn1c(NCc2ccco2)nc2c1c(=O)n(Cc1ccccc1Cl)c(=O)n2C	0
c1ccc2c(c1)nc(NCc1ccncc1)n2CCN1CCCCC1	0
CN(C)C(=O)COc1ccc2ccccc2c1	0
CCOc1ccc(NCN2C(=O)c3ccc([N+](=O)[O-])cc3C2=O)cc1	0
Cc1cc(C)c2c(n1)sc1c(=O)n(/N=C/c3ccccc3)c(C)nc12	0
SMILES	Dicer processing
CC(=O)Oc1ccc(C2C(C(=O)OC3CCCC3)=C(C)NC3=C2C(=O)CCC3)cc1 (stereo not given)	0
Cc1cccc(S(=O)(=O)Nc2ccc(-c3cn4cccc(C)c4n3)cc2)c1	0
CCC(=O)Oc1ccc2nc(-c3ccc(C)c(C)c3)oc(=O)c2c1	0
CCOc1c(C(C)=O)c(=O)[nH]c2scc(C)c12	0
C#CC(CC)(CC)NC(=O)NC(=O)c1ccc(F)c(Cl)c1	0
CCOC(=O)/C(=C(/C)Nc1ccc(F)cc1)C1CC(=O)N(c2ccc(OC)cc2)C1=O (stereo not given)	0
Cc1c(NC(=O)Nc2ccccc2)sc2nc(-c3ccc(Cl)cc3)nn12	0
CCOc1cc(-n2cccc2)c(OCC)cc1N1CCOCC1	0
CCCOC(=O)C1=C(C)NC2=C(C(=O)CC(C)(C)C2)C1c1ccc(N(CC)CC)cc1 (stereo not given)	0
O=c1[nH]c(NCc2ccccc2)nc2sc3c(c12)CCCC3	0
CCOC(=O)N/N=C(\C)c1ccc(OC)cc1	0
Nc1nncn1C(=O)c1ccc2c(c1)OCO2	0
COC(=O)Cc1nc(Nc2ccccc2)sc1C	0
O=C1c2oc3ccccc3c(=O)c2C(c2cccc(Br)c2)N1c1ccccn1 (stereo not given)	0
CCC1(c2cccc(OC)c2)CCCCNC1=O (stereo not given)	0
CCCCOC(=O)C1=C(C)NC2=C(C(=O)CCC2)C1c1cc(Br)c(O)c(OCC)c1 (stereo not given)	3.2
FC(F)(F)c1nnc(Nc2ccc(Cl)cc2)s1	7.3
COc1cccc(CNCc2ccc3c(c2)OCO3)c1OC	0
O=C(CSc1nc2ccccc2s1)N1CCc2c([nH]c3ccccc23)C1C(F)(F)F (stereo not given)	0
Cc1ccccc1N1CC23C=CC(O2)C(C(=O)OC(C)C)C3C1=O (stereo not given)	0
Clc1cc(Cl)cc(Oc2nc(-c3ccccc3)ns2)c1	0
O=C1c2cccc3cccc(c23)C(=O)N1CCNCCN1C(=O)c2cccc3cccc(c23)C1=O	0
O=C(CCc1ccc(O)cc1)c1c(O)cc(O)cc1O	3.6
CCOCCOC(=O)C1=C(C)NC2=C(C(=O)CCC2)C1c1cc(Br)c(O)c(OC)c1 (stereo not given)	0
COc1ccc(NC(=O)CC2(CC(=O)O)CCCC2)c(N2CCOCC2)n1	0
SMILES	Dicer processing
NNC(=O)CO/N=C/c1ccc(Cl)cc1Cl	0
O=C(c1ccccc1Br)N(Cc1cccs1)C1CCS(=O)(=O)C1 (stereo not given)	3.9
COc1ccc(NS(=O)(=O)c2cccc(S(=O)(=O)c3ccc(Cl)cc3)c2)cc1	3.4
CC1=C(C(=O)OCCOC(C)C)C(c2ccc(O)cc2)C2=C(CC(C)(C)CC2=O)N1 (stereo not given)	0
COc1ccc(S(=O)(=O)NC2CCSC2=O)cc1 (stereo not given)	3.7
CCOC(=O)N1CCc2c(sc3c2C(=O)NC(/C(C)=C/c2ccccc2)N3)C1 (stereo not given)	0
COc1ccc(/C(O)=C2\C(=O)C(=O)N(CCN3CCNCC3)C2c2ccc(OC)cc2)cc1 (stereo not given)	0
Cc1ccc(C(=O)CSC#N)o1	0
O=C1c2cccc3cccc(c23)C(=O)N1c1ccc(Cl)cc1	6
O=S(=O)(Nc1ccccn1)c1ccc(C(F)(F)F)cc1Cl	0
O=C(NCc1ccc2c(c1)OCO2)N1CCOCC1	0
Cc1nc(-c2cccc(NS(=O)(=O)c3ccc4ccccc4c3)c2)cs1	4.5
Cc1cc(=O)[nH]c(Cc2c(Cl)cccc2Cl)n1	0
C=CCn1c(N)c(C(=O)N/N=C/c2cccs2)sc1=S	0
CC(C)CC(NC(=O)Cc1ccsc1)C(=O)NNC(=O)c1ccccc1Cl (stereo not given)	0
COc1ccc(Br)cc1CN1CCN(Cc2cccnc2)CC1	0
NS(=O)(=O)c1ccc(Nc2nc(-c3cccnc3)cs2)cc1	0
COc1cc(-c2cc3c(c(N)c2C#N)c(=O)oc2ccccc23)cc(OC)c1OC	3.7
Cc1nc(-c2ccc(NS(=O)(=O)c3ccc(Cl)cc3)cc2)cs1	5.9
O=C1CCOc2cc3c(cc21)C(=O)CCO3	3.6
O=C(Nc1ccc(OC(=O)N2CCOCC2)cc1)N1CCOCC1	0
CCOC(=O)CC(=O)CSc1nc(N)c2c3c(sc2n1)CCCC3	5.5
COC(=O)c1c(NC(=O)CCCC(=O)O)sc2c1CCC2	4.35
CS/C(=N\S(=O)(=O)c1ccccc1)N1CCCC1	0
Brc1cccc(C2Nc3cccc4cccc(c34)N2)c1	5.15
SMILES	Dicer processing
FC(F)(F)c1cccc(N2CCN(/C=C/c3nnnn3-c3ccc(Cl)cc3)CC2)c1	0
CCCCN1C(=O)C(O)(CC(=O)c2ccc(C)o2)c2cc(Br)ccc21 (stereo not given)	0
COC(=O)c1c(OC)ccc(-n2cccc2)c1OC	0
COc1cc(C2c3c(oc4ccc(F)cc4c3=O)C(=O)N2Cc2ccc(C)cc2)ccc1O (stereo not given)	4.8
Cc1cc(C)nc(SCC(=O)Nc2sc3c(c2C#N)CCCC3)n1	0
CN(C(=O)CSc1nc(-c2cccs2)cc(C(F)(F)F)n1)c1ccccc1	0
Cc1ccc(Sc2ccc(/C=C3/SC(=S)NC3=O)cc2[N+](=O)[O-])cc1	4.6
COc1ccc(Nc2nc(-c3cccnc3)nc3ccccc23)cc1	0
O=C(CSc1nc(SCC(=O)c2ccc(Cl)cc2)c2ccccc2n1)c1ccc(Cl)cc1	0
CS(=O)(=N/C=C(\C#N)C(=O)c1cccs1)c1ccc(Cl)cc1 (stereo not given)	0
CSC(=NCc1c(N(C)C)cccc1N(C)C)NC#N	0

Screening data (PubChem)
